# Rows were chosen to be rich in hits. Some 21% of all compounds tested hit in one or more screens of this group.
# Pf growth 48h – Primary qHTS for delayed death inhibitors of the malarial parasite plastid, 48 hour incubation; 310,000 tested, 5.9% active; Potency, µM (series often up to 28.7 µM), without a hit: top-dose activity change, negative = inhibition, most hits filed as inhibitors; P. falciparum luciferase growth in erythrocytes, 48 h; also: potency is read from the fitted curve at half-maximal effect; % is scaled to controls: 0 for no effect and ±100 for the full control effect
#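 Firefly luciferase activity from engineered P. falciparum reports growth; inhibitors lower the luminescent signal. Cultures contained 2% hematocrit erythrocytes at 0.1% final parasitemia.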
# Shiga inhibitor – A qHTS for Small Molecule Inhibitors of Shiga Toxin | Vero cells, Shiga toxin protein synthesis inhibition reporter | inhibition, % at 38.7 µM | 290,000 tested, 9.2% active | AID 2315, 2010; in the data active = inhibition mostly above about 28%, no sharp cut-off; inactive = mostly below about 43%; also: 0% is about no effect
# CHX counter – Cycloheximide Counterscreen for Small Molecule Inhibitors of Shiga Toxin | cell reporter, cycloheximide protein synthesis inhibition counterscreen | max response, % | 300,000 tested, 12% active; in the data active = max response mostly above about 13%, no sharp cut-off; inactive = mostly below about 14%; also: read at 38.3 µM for the half of the compounds with a filed dose; 0% is about no effect
# Pf growth 96h – Primary qHTS for delayed death inhibitors of the malarial parasite plastid, 96 hour incubation. Potency, µM (series often up to 28.7 µM), for inactives: at the highest dose activity change, negative = inhibition, actives largely listed as inhibitors. P. falciparum luciferase reporter growth, 96 h. 320,000 tested, 6.9% active; also: potency is read from the fitted curve at half-maximal effect; % is scaled to controls: 0 for no effect and ±100 for the full control effect
#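 Compounds incubated with erythrocytes infected by luciferase-expressing P. falciparum (2% hematocrit, 0.05% parasitemia final) for 96 hours, 37 C in 5% CO2. Growth inhibition scored as decreased luciferase luminescence.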
# * hit, by the source's call; ? = inconclusive; / = not tested or not shown; + = active, no number; ! = a repeat was not active. Unless noted, calls follow the shape of the dose curve; as a rule, active = well fitted inhibition curve with a large enough effect; inconclusive = small, poorly fitted or top-dose-only effect, or another doubt; inactive = no such curve, though single readings can be large or run the other way.
SMILES,Pf growth 48h,Shiga inhibitor,CHX counter,Pf growth 96h
O=C(NCCN1CCCCC1)Nc1cccc(F)c1,0.0%,-7.0,0.5,-12.2%
S=c1[nH]nc(C2CCCCC2)n1/N=C/c1cccc(Cl)c1Cl,-21.2%,-8.9,-1.0,-1.1%
S=c1[nH]nc(-c2ccc(Cl)cc2)n1Cc1ccccc1,7.1%,-14.0,0.0,-0.4%
CC(C)c1c(C(=O)N/N=C/c2ccc3c(c2)OCO3)nnn1-c1nonc1N,18.2%,-3.9,8.5,23.9%
Cc1ccc(NS(=O)(=O)c2cc(C(=O)NCc3ccccn3)ccc2Cl)cc1C,34.3%,-15.5,3.4,?
Cc1nc2ccc(NC(=O)c3ccc(S(=O)(=O)N4CCOCC4)cc3)cc2s1,6.4%,13.3,-1.7,?
COc1ccc(/C(N)=N/OC(=O)c2ccco2)cc1,379.2%,21.0,7.1,32.5%
Cc1ccc(NC(=O)CCC(=O)N/N=C/c2cccnc2)cc1,12.1%,18.6,-4.0,3.7µM*
CCN1CCN(Cc2ccc(NC(=O)c3ccc(C)c(/C=C/c4cnc(Nc5cc(N6CCNCC6)nc(C)n5)cn4)c3)cc2C(F)(F)F)CC1,?,-7.8,-7.4,?
COc1ccc(N2CCN(C(=O)COc3ncnc4ccccc34)CC2)cc1,18.6%,-8.3,3.5,10.6%
COc1ccc(-c2csc3ncnc(N4CCN(c5ccccc5[N+](=O)[O-])CC4)c23)cc1,?,-7.6,1.1,9.28µM*
C/C(CC(=O)Nc1ccc(Cl)cc1Cl)=N\NC(=O)C(=O)N1CCCC1,4.8%,17.9,4.0,25.3%
COc1ccc(CC(=O)c2ccc(OC3OC(CO)C(O)C(O)C3O)cc2O)cc1 (stereo unspecified),10.5%,84.3*,13.9*,?
Cc1csc(CNC(=O)c2cc(COc3c(C)cccc3C)on2)n1,-1.7%,15.8,10.8,-42.4%
COC(=O)Nc1nc2ccc(Br)cc2s1,32.2%,26.5,16.0,33.2%
COc1ccc(/C=C(\NC(=O)c2ccccc2)C(=O)OCC2CCCN3CCCCC23)cc1OC (stereo unspecified),-0.1%,-3.2,-2.2,-11.1%
CN(C)c1ccc(/C=N/NC(=O)c2ccccn2)cc1,-43.0%,15.0,22.8*,31.0%
COc1cc(/C=C2/SC(=Nc3ccc(O)cc3)NC2=O)cc(OC)c1O,3.7µM*,31.8,-5.5,1.85µM*
CCOc1cc2c3c(c1)C(C)CC(C)(C)N3C(=O)C2=O (stereo unspecified),?,-19.5,-0.8,0.828µM*
Cc1nc2ccc(NC(=O)COc3ccccc3C)cc2s1,25.7%,64.4*,34.0*,-47.3%
CCC(=O)N1COC[C@@H]1Cc1ccccc1,17.7%,-2.7,-1.4,-1.2%
O=C1C(C=NCc2ccco2)=C(O)c2ccccc21,77.5%,78.8*,25.2*,206.5%
O=C(Nc1ccc2oc(-c3cccc4ccccc34)nc2c1)c1ncn[nH]1,/,27.5,18.1*,?
CCN(CC)c1ccc(N=CN2CCOCC2)cc1,?,5.8,-3.1,?
CCOC(=O)CNC(=S)N(Cc1cccs1)C1CCCCC1,16.9%,16.5,-0.9,7.38µM*
SMILES,Pf growth 48h,Shiga inhibitor,CHX counter,Pf growth 96h
Cc1ccc(NC(=O)c2ccccc2NC(=O)CCC(=O)O)cc1,62.5%,19.5*,44.9*,?
O=C(Cc1cccs1)Nc1cccc(-c2nc3cc4ccccc4cc3[nH]2)c1,44.7%,119.8*,68.3*,207.3%
Cc1ccc(NC(=O)Cn2c(-c3ccc(F)cc3)cnc2SCC(=O)Nc2c(C)cccc2C)cc1,0.1%,1.2,-0.2,12.9%
O=C(N/N=C/c1cc([N+](=O)[O-])ccc1O)c1ccc(COc2ccc3c(c2)CCC3)o1,?,-11.0,12.4,9.28µM*
CCN1CCN(C(=O)c2oc(=O)c3ccccc3c2-c2ccc(C)cc2)CC1,?,-8.4,-5.7,4.65µM*
CCOC(=O)c1cnc(SCc2cccc(C)c2)nc1N,64.5%,54.5*,53.3*,-11.5%
COCCn1c(SCC(=O)NC2(C#N)CCCCC2)nc2ccccc2c1=O,-20.9%,/,/,10.0%
COc1ccccc1/C=C1\NC(=S)N(CC2CCCO2)C1=O (stereo unspecified),/,39.7,27.4*,6.6%
CCC(C(=O)NC1CC1)n1nc(C)c2c(C)n(-c3ccccc3)nc2c1=O (stereo unspecified),-9.7%,-5.7,-4.5,?
CC(=O)c1c(C)[nH]c(C(=O)Nc2ccc(C)cc2Br)c1C,110.7%,66.0*,24.8*,126.3%
C/C(Cc1ccccc1)=N\NC(=O)CNC(=O)c1ccc(C(C)(C)C)cc1,26.7%,21.9,6.8,43.9%
Cn1c(=O)c2cc(S(=O)(=O)Nc3cc(C(=O)O)cc(C(=O)O)c3)ccc2n(C)c1=O,42.6%,0.9,1.5,25.3%
CC(=O)Nc1cccc(/C(C)=N/N2C(C)CCCC2C)c1 (stereo unspecified),-5.9%,-7.7,-2.0,-2.0%
CCN1CCN(C(=O)N2CCOCC2)CC1,-2.7%,-8.3,-2.6,27.7%
CC(=O)c1c(C)[nH]c(C(=O)Nc2ccc(F)cc2F)c1C,47.7%,64.6*,44.4*,46.2%
CCc1ccc(OCC(=O)Nc2ccc(S(=O)(=O)Nc3cc(C)on3)cc2)c(Br)c1,-0.8%,12.0,2.4,46.8%
CCOC(=O)c1c(CNc2ccncc2)n(C)c2cc(Br)c(O)cc12,0.329µM*,-6.9,-1.2,-0.3%
CN(C/C=C\c1ccccc1)Cc1cccc2ccccc12,/,/,/,-17.6%
CCCOc1ccc(-c2nnn(CC(=O)N3CCC(C)CC3)n2)cc1,/,-14.2,10.2,-5.0%
CCCn1nnc(NC(=O)c2ccccc2Cl)n1,86.6%,46.4,26.8*,/
O=c1c2ccccc2c(/C=N/NS(=O)(=O)c2ccccc2)c(O)n1-c1ccccn1,-9.6%,-4.8,-5.4,41.4%
CCOC(=O)CC(=O)Nc1nc2ccccc2s1,12.7%,31.2,14.0,?
Cn1c(/N=C/c2ccc3c(c2)OCO3)nc2ccccc21,1.5%,-2.7,-1.4,-15.2%
Cc1ccc(-n2cc(CNCCN3CCOC3=O)c(-c3cccc(C)c3)n2)cc1,42.4%,54.3*,15.9*,-29.9%
COCC(=O)Nc1ccc(Nc2ccccc2)cc1,-12.7%,60.5*,12.0,1.2%
SMILES,Pf growth 48h,Shiga inhibitor,CHX counter,Pf growth 96h
Cc1ccc2nc(-c3ccc(SCC(=O)Nc4nnc(C)s4)nc3)[nH]c2c1,-40.6%,51.3*,69.5*,26.7%
CC/C(=N\NC(=O)c1ccc2c(c1)OCO2)c1ccccc1,63.3%,46.0*,37.4*,?
S=C(NCCc1ccccc1)Nc1ccc(Nc2ccccc2)cc1,?,9.3,-2.1,-3.0%
Cc1ccc(C(=O)C(C)N2C(=O)NC(C)(c3ccccc3)C2=O)cc1 (stereo unspecified),1.2%,-7.4,-1.0,5.6%
O=C(c1nc2ccccn2c1CN1CCC(Cc2ccccc2)CC1)N1CCCC1,10.4µM*,-12.3,-1.9,-1.6%
C[C@@H](CN1CCC(Cc2ccccc2)CC1)[C@@H](O)c1ccc(O)cc1,?,/,/,-14.1%
Cn1c(C(=O)O)c(CC(=O)Nc2ccc3c(c2)OCCO3)c2ccccc21,133.6%,147.3*,63.5*,59.5%
O=C(O)CCn1c2c(c3ccccc31)C[C@H](NS(=O)(=O)c1ccc(F)cc1)CC2,-4.3%,/,/,1.8%

# High-throughput results: PubChem, National Center for Advancing Translational Sciences (NCATS)
